Screen size: about 360,000 compounds; about 1,300 (0.36%) were called active. Rule as the data show it: active = inhibition above about 19%; inactive = the rest. The entries come from a sample that favours actives as a whole.

For the experiment, the system named is T-cell receptor (TCR). Put plainly: inhibitors of human TCR-CD3 interaction, primary screen, biochemical, fluorescence, TAMRA-labeled TCR probe (AID 651800).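 Also: recombinant mutant TCR 2C K166C tagged with TAMRA read by polarization; 0% = receptor in buffer alone and 100% = receptor with positive control.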 The conditions noted are these: at 9.4 µM, hits give high values.
For `COCCCNC(=S)N(Cc1ccccc1)Cc1ccc(F)cc1`, the inhibition is -3.1% (inactive).

Turning to `CN(C)CCNC(=O)Cc1ccc([N+](=O)[O-])cc1`, the inhibition was 6.84% (inactive).

Regarding `COC(=O)c1c(-c2ccc(OC)cc2)c2c(c3c4cc(OC)ccc4n(S(=O)(=O)c4ccc(F)cc4)c13)C(=O)N(C)C2`, the inhibition was -4.92% (inactive).

`O=C(N/N=C/c1ccc(Br)o1)c1cncc(Br)c1`: the inhibition is -0.44% (inactive).

For `Cc1noc(C)c1NC(=O)Nc1ccc2c(c1)C(=O)N([C@H](C)CO)C[C@H](C)[C@H](CN(C)Cc1ccncc1)OCCCC[C@@H](C)O2`, the inhibition is 7.13% (inactive).

Regarding `COC(=O)c1c(-c2ccc(OC)cc2)c2c(c3c4ccccc4n(S(=O)(=O)c4ccc(C)cc4)c13)C(=O)N(C)C2`, the inhibition is 0.77% (inactive).

In the case of `CCOC(=O)C(C)n1nc(-c2ccccc2)c2ccccc2c1=O` (stereo unspecified), the inhibition is 1.19% (inactive).

Regarding `COc1cccc2c1C(=O)c1c(O)c3c(c(O)c1C2=O)CC(O)(C(C)=NNC(=O)c1ccc(Cl)c(Cl)c1)CC3OC1CC(N)C(O)C(C)O1` (stereo unspecified), the inhibition was 158% (active).

As to `CN(C)[C@@H]1C(=O)C(C(N)=O)=C(O)[C@@]2(O)C(=O)C3=C(O)c4c(O)ccc(Cl)c4[C@@H](O)[C@H]3C[C@@H]12`, the inhibition was 21.1% (active).

`COc1ccccc1C(=O)N1O[C@]23C=C[C@]14C[C@@H](O)CC[C@]4(C)C2CC[C@]1(C)[C@@H]([C@H](C)/C=C/[C@H](C)C(C)C)CC[C@H]13` (stereo partly specified): the inhibition is -1.2% (inactive).

Take `CN(C)C(=O)c1cccn(Cc2cccc(C(F)(F)F)c2)c1=O`: the inhibition is 4.33% (inactive).

Take `OC(CCl)CCl`: the inhibition is 2.99% (inactive).

In the case of `Clc1cccc2c1C1CC2CCN1Cc1ccccc1` (stereo unspecified), the inhibition was -2.68% (inactive).

On to `CC(=O)N1C[C@@H](CO)[C@@H](N(C)C(=O)C(C)(C)C)C[C@H]1c1ccccc1Br`, for which the inhibition was -0.47% (inactive).

On to `COC(=O)Cc1nnn2c1[C@H](C)[C@H](c1ccccc1[N+](=O)[O-])OCC2`, for which the inhibition was 1.45% (inactive).

Turning to `Cc1[nH]c2ccccc2c1CC(=O)Nc1ccc(Nc2cccnc2)c(-c2cccc(Cl)c2)c1`, the inhibition is 7.27% (inactive).

`CC(C)CNc1cccc2c1S(=O)(=O)N[C@H](C)CO2`: the inhibition was 0.56% (inactive).

Regarding `Cc1ccc(C(=O)NCC(=O)O)cc1S(=O)(=O)N1CCCCC1`, the inhibition was 21.8% (active).

Take `O=C(NNC1=NCCC1)c1cccc(S(=O)(=O)N2CCCCC2)c1`: the inhibition was -7.2% (inactive).

Turning to `COc1ccc(NS(=O)(=O)c2cc(NC(=O)c3ccc(S(=O)(=O)N(C)C)cc3)ccc2N2CCOCC2)cc1`, the inhibition is 1.69% (inactive).

As for `O=C(Nn1c(SCc2ccc([N+](=O)[O-])cc2)nc2ccccc2c1=O)c1ccc(F)cc1`, the inhibition is 4.61% (inactive).

Turning to `O=C(Nc1ccccc1)c1ccccc1Br`, the inhibition is -6.01% (inactive).

On to `COc1cc(C(=O)NCC2(c3ccccc3)CCCC2)ccc1OC(C)C`, for which the inhibition is 35.4% (active).

As to `CN1C(=O)C2CC(O)C(SC3CC4C(=O)N(C)C(=O)C4CC3O)CC2C1=O` (stereo unspecified), the inhibition is 0.12% (inactive).

Regarding `O=C(Nc1ccccc1)c1cc2ccccc2[nH]1`, the inhibition is -3.23% (inactive).

With `COc1ccc(Cc2nnc(SCC(=O)c3cccc([N+](=O)[O-])c3)n2C)cc1`, the inhibition was 3.33% (inactive).

For `COc1ccc(NC(=O)N(C)C[C@@H]2OCCCC[C@@H](C)Oc3ccc(NC(=O)NC4CCCCC4)cc3C(=O)N([C@H](C)CO)C[C@@H]2C)cc1`, the inhibition was 4.84% (inactive).

Regarding `CCCCCCc1cc2cc(-c3nnc(-c4cccc(OC)c4)o3)c(=O)oc2cc1O`, the inhibition was -0.99% (inactive).

`O=C1Nc2ccccc2C1=NN=Cc1ccco1`: the inhibition was 4.85% (inactive).

Take `C=CCN1C(=O)N(Cc2ccccc2)c2ccccc2S1(=O)=O`: the inhibition was -2.76% (inactive).

As to `O=C(Nc1cccc2ccccc12)NC1CC1`, the inhibition is 10.8% (inactive).

As to `CCOCC(=O)NCc1ccc2c(c1)cc(C)n2C`, the inhibition was 28.4% (active).

As to `NNC(=O)c1oc2nc(-c3ccccc3)cc(-c3ccco3)c2c1N`, the inhibition was 16.2% (inactive).

As for `COC(=O)[C@]12C[C@H](CC(=O)NCCc3ccccc3OC)C(=O)N(Cc3ccccc3)C1=C[C@H](C(C)C)O[C@@H]2C1CC1`, the inhibition was 0.38% (inactive).

Regarding `Cc1ccc(C(=O)N/C(=C\c2cccs2)C(=O)NCCc2ccccn2)cc1C`, the inhibition was 2.48% (inactive).

On to `COc1ccccc1N(CC(=O)N1CCCCC1)S(=O)(=O)c1ccccc1`, for which the inhibition was 3.6% (inactive).

Regarding `Cc1ccccc1C(=O)N[C@H](C(=O)N1CCC[C@H]1C(=O)NCc1ccccc1)C(C)C`, the inhibition was 2.94% (inactive).

`Cc1cc(NCCc2c[nH]c3ccccc23)ccc1Oc1cccnc1`: the inhibition is -1.7% (inactive).

Regarding `CN(C)C(=O)N1CCN(C(=O)[C@@H](Cc2ccccc2)NC(=O)[C@H]2O[C@@H](n3ccc(N)nc3=O)[C@H](O)[C@@H]2O)CC1`, the inhibition was -1.88% (inactive).

Regarding `Nc1ccc2nc3c(=O)[nH]c(=S)[nH]c3nc2c1`, the inhibition is 109% (active).

As to `O=c1ccc2c(-c3ccccc3S(=O)(=O)O)c3ccc(O)c(O)c3oc-2c1O`, the inhibition is 33.4% (active).

As for `Cc1cccc(C(=O)Nc2ccc(C(=O)/C=C/c3cccs3)cc2)c1`, the inhibition is 19.4% (active).

Turning to `COc1ccc(C(=O)NCC[N+](C)(C)C)cc1`, the inhibition is -6.67% (inactive).

On to `COc1cc(/C=C(/NC(=O)c2ccccc2)C(=O)Nc2cccc(O)c2)c([N+](=O)[O-])cc1OC`, for which the inhibition is -4.87% (inactive).

As for `Cc1nn(C)cc1N1C(=O)c2cccc3c(N)ccc(c23)C1=O`, the inhibition is 38% (active).

For the compound `COc1ccc(C2=CN(Cc3ccccc3)C(c3ccc(OC)cc3)CC2=O)cc1` (stereo unspecified), the inhibition was -0.11% (inactive).

For `C(=N/N1CCN(c2ccccc2)CC1)/c1cccs1`, the inhibition was 4.89% (inactive).

`CC(=N\NC(=O)c1cc(Br)ccc1O)/C(=N/O)C(=O)Nc1ccccc1`: the inhibition is 35.2% (active).

As to `CCCCCCCCN1C(=O)[C@@H](CC(=O)NCc2ccccc2)C[C@@]2(C(=O)OC)C1=C[C@H](C(C)(C)C)O[C@@H]2C`, the inhibition is -4.58% (inactive).

As to `COc1ccc(C(=O)NC(=S)NNC(=O)CCc2ccccc2)cc1`, the inhibition is 101% (active).

Take `O=C(N/N=C/c1cc([N+](=O)[O-])ccc1O)/C(=C\c1cccs1)NC(=O)c1ccccc1`: the inhibition is 30.9% (active).

`Nc1nc2c(ncn2[C@@H]2O[C@H](C(=O)N[C@H](Cc3ccccc3)C(=O)NCC3CCCCC3)[C@@H](O)[C@H]2O)c(=O)[nH]1`: the inhibition is -5.72% (inactive).

For the compound `COc1ccc(Br)cc1C(=O)NC(=S)Nc1cc(-c2nc3ccccc3[nH]2)ccc1C`, the inhibition was 55.2% (active).

For `COC(=O)N1Cc2ccnnc2CC1c1ccccc1Br` (stereo unspecified), the inhibition is 12% (inactive).

Take `O=C(NNC(=O)c1ccccc1O)c1ccccc1O`: the inhibition was 40% (active).

`COc1cc(OC)cc(-c2c(-c3ccc(F)cc3)c3cc(-c4ccc5cc[nH]c5c4)ccc3n2C)c1`: the inhibition was -1.04% (inactive).

As for `CCOC(=O)N1CCN(C(=O)C[C@H]2C[C@@]3(C(=O)OC)C(=C[C@H](C4CCCC4)O[C@@H]3C)N(Cc3ccccc3)C2=O)CC1`, the inhibition was 8.81% (inactive).

Regarding `CC(=O)c1c(C)[nH]c(C(=O)COc2ccc3c(C)cc(=O)oc3c2)c1C`, the inhibition was -7.65% (inactive).

Regarding `Cc1ccc2nc(-c3ccc(CN4CCC(n5cc(-c6ccccc6)[nH]c5=O)CC4)cc3)c(-c3ccccc3)nc2c1`, the inhibition is 5.23% (inactive).

As to `Cc1c(Cl)cccc1NC(=O)CCC(=O)N/N=C/c1ccco1`, the inhibition is 1.69% (inactive).

On to `CN1CCCCC(NC(=O)C(C)(C)C)C1=O` (stereo unspecified), for which the inhibition was -0.73% (inactive).

For `COc1ccc(CCNC(=O)Nc2ccc3c(c2)c(=O)n(C)n3C)cc1OC`, the inhibition was -9.13% (inactive).

`CC1CCN(c2ccc(S(=O)(=O)Nc3cc(C(=O)O)cc(C(=O)O)c3)cc2[N+](=O)[O-])CC1`: the inhibition was 2.91% (inactive).

Take `Brc1ccc(COCCc2cn(Cc3ccccc3)c3ccccc23)cc1`: the inhibition is -0.9% (inactive).

For the compound `O=S1(=O)c2ccc(Br)cc2-n2nncc2CN1Cc1cccc(Cl)c1`, the inhibition is 3.21% (inactive).

Consider `COc1ccccc1-c1ccc([C@@H]2C[C@H]3[C@H](CON3C)CN2S(=O)(=O)c2cc(Cl)cc(Cl)c2)cc1`, for which the inhibition was -0.88% (inactive).

For `C=CCn1c(=O)c(C(=O)NCc2ccc3c(c2)OCO3)c(O)c2ccccc21`, the inhibition is 4.79% (inactive).

Regarding `COc1ccc(/C(N)=N/OC(=O)CCCc2ccccc2)cc1`, the inhibition was 3.62% (inactive).

On to `CCOc1ccc(N/C(N)=N/c2nc(C)c(C)c(=O)[nH]2)cc1`, for which the inhibition is 4.59% (inactive).

With `COc1ccccc1CCn1cnc(-c2ccccc2)c1C(C)C`, the inhibition was 0.67% (inactive).

For the compound `Nc1ncnc2c1ncn2[C@@H]1O[C@H](C(=O)N[C@@H](CCc2ccccc2)C(=O)N2CCCN(Cc3cccs3)CC2)[C@@H](O)[C@H]1O`, the inhibition is 3.68% (inactive).

As for `CCOC(=O)c1c(N)c(C#N)nn1-c1ccccc1C(=O)OC`, the inhibition is -3.5% (inactive).

`Cc1c(CCC(=O)O)c(=O)oc2c(C)c(OCc3ccccc3Cl)ccc12`: the inhibition was -7.63% (inactive).

In the case of `COCCNC(=O)Nc1ccc2nc(-c3ccco3)c(-c3ccco3)nc2c1`, the inhibition is 48% (active).

As to `CC(C)(C)C(c1nc2ccccc2[nH]1)n1c(Cc2csc3ccccc23)nc2ccccc21` (stereo unspecified), the inhibition was 5.18% (inactive).

As to `COc1ccccc1N(CC(=O)Nc1c(C)n(C)n(-c2ccccc2)c1=O)S(=O)(=O)c1ccccc1`, the inhibition is 3.09% (inactive).

On to `Cc1cc2ccccc2n1CCNC(=O)COc1ccc2ccccc2c1`, for which the inhibition was 60.3% (active).

With `Cc1cc2nc3c(=O)[nH]c(=O)nc-3n(C[C@H](O)[C@H](O)[C@H](O)CO)c2cc1C`, the inhibition was 19.9% (active).

For `CCN(CC)c1ccc2cc(C(N)=O)/c(=N\NC(=O)c3ccncc3)oc2c1`, the inhibition was 30.5% (active).

`CCCCc1ccc(NC(=O)CN2C(=O)NC(Cc3ccccc3)C2=O)cc1` (stereo unspecified): the inhibition was -0.34% (inactive).

Take `CCCN1C(=O)c2[nH]nc(-c3ccccc3)c2C1c1ccccc1` (stereo unspecified): the inhibition is 1.37% (inactive).
